{
  "source": "PubChem BioAssay (NCI)",
  "note": "Compounds without any hit were thinned out: in the full panel of roughly 79,000, 15% have a hit. Values without a mark were called inactive. Cut-off read from the data, not from the text of the source: active = growth inhibition above about 70%; inactive = the rest. Residues, ends and D or L forms follow the SMILES beside them. *: point of attachment. Fmoc = O=C(OCC1c2ccccc2-c2ccccc21)*; Boc = CC(C)(C)OC(=O)*",
  "data": [
    {"experiment": "NCI Yeast Anticancer Drug Screen. Data for the mlh1 strain (AID 171);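 note: 0% = growth of vehicle-treated control cultures of the same strain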", "conditions": "S. cerevisiae mlh1 strain growth inhibition; at 1.2 µM; hits give high values", "how_it_was_run": "(§1)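 Yeast screen: mutant strain plus compound, growth scored against vehicle control wells.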", "units": {"growth inhibition": "%"}, "values": [
      {"smiles": "CC(C)C(=O)CC(Sc1ccc(N)cc1)c1ccccc1", "note": "(centres undefined)", "growth inhibition": 1},
      {"smiles": "O=[N+]([O-])c1cc(Cl)ccc1S(=O)(=O)c1ccc(Cl)cc1[N+](=O)[O-]", "growth inhibition": -3},
      {"smiles": "CCCCCCNCCCNc1c2cc(OC)ccc2nc2cccc([N+](=O)[O-])c12", "growth inhibition": 4},
      {"smiles": "N#CCC(=O)N/N=C(\\c1ccccc1)C(c1ccccc1)C1(O)C(=O)Nc2c(Cl)ccc(Cl)c21", "note": "(centres undefined)", "growth inhibition": 0},
      {"smiles": "CN(C)CCNCCCNc1c2ccccc2nc2cccc([N+](=O)[O-])c12", "growth inhibition": 5},
      {"smiles": "CCC[CH2][Ge]([CH2]CCC)([CH2]CCC)[O]C(=O)C(O)c1ccccc1", "note": "(centres undefined)", "growth inhibition": -1},
      {"smiles": "COc1ccc(-c2cc(-c3cc(C)cc(Cl)c3O)nc3[nH]c(=S)[nH]c(=S)c23)cc1", "growth inhibition": -1},
      {"smiles": "O=[N+]([O-])c1ccc(/C=C\\c2ccc3c(c2)OCO3)c([N+](=O)[O-])c1", "growth inhibition": -1},
      {"smiles": "O=C1c2ccccc2N2OC3(N4CCCC4)CCCCC3C12c1ccccc1", "note": "(centres undefined)", "growth inhibition": -46},
      {"smiles": "CC(C)OC(=O)NNc1cc(Cl)ccc1Cl", "growth inhibition": -1},
      {"smiles": "Cc1oc2ccccc2c(=O)c1Cn1nnc2ccccc21", "growth inhibition": -1},
      {"smiles": "CC1(C)OC(=O)C(=Cc2ccc([N+](=O)[O-])s2)C(=O)O1", "growth inhibition": -28},
      {"smiles": "CCN(CC)CCCNc1ccc([N+](=O)[O-])c2nc3ccc(OC)cc3c(NCCCN(CC)CC)c12", "growth inhibition": 0},
      {"smiles": "COc1cccc(/C=C2\\S/C(=N/Nc3nc(-c4ccc([N+](=O)[O-])cc4)cs3)NC2=O)c1O", "growth inhibition": -1},
      {"smiles": "C1=CCN([B-](c2ccccc2)[C+]2CCCCC2)C=C1", "growth inhibition": -1},
      {"smiles": "O=[N+]([O-])c1cc[n+]([O-])c(Cl)c1", "growth inhibition": -11},
      {"smiles": "CCCNC(=O)OCc1c(COC(=O)NCCC)c(-c2ccc(Cl)c(Cl)c2)n2c1CCC2", "growth inhibition": -9},
      {"smiles": "CC1(C)CC(=O)C(C(=O)Nc2cccs2)=C(O)C1", "growth inhibition": 1},
      {"smiles": "O=C(NO)c1coc2ccccc2c1=O", "growth inhibition": -1},
      {"smiles": "COc1ccc(C(C)c2cc3c(cc2OCC(C)=O)OCO3)cc1", "note": "(centres undefined)", "growth inhibition": -3},
      {"smiles": "O=S(=O)(c1ccccc1)N1CN2CN(C1)CN(S(=O)(=O)c1ccccc1)C2", "growth inhibition": -16},
      {"smiles": "CC1=NN(C(=O)c2ccccc2O)C(=O)/C1=C/c1ccco1", "growth inhibition": 12},
      {"smiles": "O=C1C=C(Br)C(=O)c2ccccc21", "growth inhibition": 8},
      {"smiles": "C[N+](C)([O-])CCCNc1c2ccccc2nc2cccc([N+](=O)[O-])c12", "growth inhibition": 14},
      {"smiles": "Cc1cccc2c(NCCCN(C)C)c3c([N+](=O)[O-])ccc(C)c3nc12", "growth inhibition": 8},
      {"smiles": "OC1(c2ccccc2)C2CC=CC2C1(c1ccccc1)c1ccccc1", "note": "(centres undefined)", "growth inhibition": -3},
      {"smiles": "C[n+]1c(-c2ccc(/C=N/NC(=O)c3ccc(C(=O)N/N=C/c4ccc(-c5cn6ccccc6[n+]5C)cc4)cc3)cc2)cn2ccccc21", "growth inhibition": 3},
      {"smiles": "O=[N+]([O-])c1ccc2nc(=S)[nH]n2c1", "growth inhibition": 7},
      {"smiles": "O=C(c1ccccc1)[C@H]1Nc2ccc(Cl)cc2[C@H]2OCCC[C@@H]12", "growth inhibition": -19},
      {"smiles": "COc1cc([N+](=O)[O-])c2ncccc2c1Br", "growth inhibition": -10},
      {"smiles": "O=S(=O)(c1cccc(C(F)(F)F)c1)N1c2ccccc2-n2cccc2C1c1cccnc1", "note": "(centres undefined)", "growth inhibition": -43},
      {"smiles": "CC(C)(C)OC(=O)NCCCCC(NC(=O)C(Cc1c[nH]c2ccccc12)NC(=O)OCC1c2ccccc2-c2ccccc21)C(=O)O", "note": "(centres undefined) (Fmoc-Trp-Lys(Boc)-OH; configuration not given here)", "growth inhibition": -1}
    ]},
    {"experiment": "NCI Yeast Anticancer Drug Screen. Data for the mlh1 strain (AID 171);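 note: 0% = growth of vehicle-treated control cultures of the same strain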", "conditions": "S. cerevisiae mlh1 strain growth inhibition; at 3.7 µM; hits give high values", "how_it_was_run": "as §1", "units": {"growth inhibition": "%"}, "values": [
      {"smiles": "CC(C)C(=O)CC(Sc1ccc(N)cc1)c1ccccc1", "note": "(centres undefined)", "growth inhibition": -2},
      {"smiles": "O=[N+]([O-])c1cc(Cl)ccc1S(=O)(=O)c1ccc(Cl)cc1[N+](=O)[O-]", "growth inhibition": 3},
      {"smiles": "CCCCCCNCCCNc1c2cc(OC)ccc2nc2cccc([N+](=O)[O-])c12", "growth inhibition": 2},
      {"smiles": "N#CCC(=O)N/N=C(\\c1ccccc1)C(c1ccccc1)C1(O)C(=O)Nc2c(Cl)ccc(Cl)c21", "note": "(centres undefined)", "growth inhibition": -1},
      {"smiles": "CN(C)CCNCCCNc1c2ccccc2nc2cccc([N+](=O)[O-])c12", "growth inhibition": 18},
      {"smiles": "CCC[CH2][Ge]([CH2]CCC)([CH2]CCC)[O]C(=O)C(O)c1ccccc1", "note": "(centres undefined)", "growth inhibition": -2},
      {"smiles": "COc1ccc(-c2cc(-c3cc(C)cc(Cl)c3O)nc3[nH]c(=S)[nH]c(=S)c23)cc1", "growth inhibition": -2},
      {"smiles": "O=[N+]([O-])c1ccc(/C=C\\c2ccc3c(c2)OCO3)c([N+](=O)[O-])c1", "growth inhibition": 1},
      {"smiles": "O=C1c2ccccc2N2OC3(N4CCCC4)CCCCC3C12c1ccccc1", "note": "(centres undefined)", "growth inhibition": -44},
      {"smiles": "CC(C)OC(=O)NNc1cc(Cl)ccc1Cl", "growth inhibition": 8},
      {"smiles": "Cc1oc2ccccc2c(=O)c1Cn1nnc2ccccc21", "growth inhibition": -2},
      {"smiles": "CC1(C)OC(=O)C(=Cc2ccc([N+](=O)[O-])s2)C(=O)O1", "growth inhibition": -24},
      {"smiles": "CCN(CC)CCCNc1ccc([N+](=O)[O-])c2nc3ccc(OC)cc3c(NCCCN(CC)CC)c12", "growth inhibition": -2},
      {"smiles": "COc1cccc(/C=C2\\S/C(=N/Nc3nc(-c4ccc([N+](=O)[O-])cc4)cs3)NC2=O)c1O", "growth inhibition": 6},
      {"smiles": "C1=CCN([B-](c2ccccc2)[C+]2CCCCC2)C=C1", "growth inhibition": -2},
      {"smiles": "O=[N+]([O-])c1cc[n+]([O-])c(Cl)c1", "growth inhibition": 16},
      {"smiles": "CCCNC(=O)OCc1c(COC(=O)NCCC)c(-c2ccc(Cl)c(Cl)c2)n2c1CCC2", "growth inhibition": -9},
      {"smiles": "CC1(C)CC(=O)C(C(=O)Nc2cccs2)=C(O)C1", "growth inhibition": 4},
      {"smiles": "O=C(NO)c1coc2ccccc2c1=O", "growth inhibition": 0},
      {"smiles": "COc1ccc(C(C)c2cc3c(cc2OCC(C)=O)OCO3)cc1", "note": "(centres undefined)", "growth inhibition": -4},
      {"smiles": "O=S(=O)(c1ccccc1)N1CN2CN(C1)CN(S(=O)(=O)c1ccccc1)C2", "growth inhibition": -18},
      {"smiles": "CC1=NN(C(=O)c2ccccc2O)C(=O)/C1=C/c1ccco1", "growth inhibition": 32},
      {"smiles": "O=C1C=C(Br)C(=O)c2ccccc21", "growth inhibition": 11},
      {"smiles": "C[N+](C)([O-])CCCNc1c2ccccc2nc2cccc([N+](=O)[O-])c12", "growth inhibition": 22},
      {"smiles": "Cc1cccc2c(NCCCN(C)C)c3c([N+](=O)[O-])ccc(C)c3nc12", "growth inhibition": 18},
      {"smiles": "OC1(c2ccccc2)C2CC=CC2C1(c1ccccc1)c1ccccc1", "note": "(centres undefined)", "growth inhibition": 1},
      {"smiles": "C[n+]1c(-c2ccc(/C=N/NC(=O)c3ccc(C(=O)N/N=C/c4ccc(-c5cn6ccccc6[n+]5C)cc4)cc3)cc2)cn2ccccc21", "growth inhibition": 11},
      {"smiles": "O=[N+]([O-])c1ccc2nc(=S)[nH]n2c1", "growth inhibition": -5},
      {"smiles": "O=C(c1ccccc1)[C@H]1Nc2ccc(Cl)cc2[C@H]2OCCC[C@@H]12", "growth inhibition": -31},
      {"smiles": "COc1cc([N+](=O)[O-])c2ncccc2c1Br", "growth inhibition": -5},
      {"smiles": "O=S(=O)(c1cccc(C(F)(F)F)c1)N1c2ccccc2-n2cccc2C1c1cccnc1", "note": "(centres undefined)", "growth inhibition": -15},
      {"smiles": "CC(C)(C)OC(=O)NCCCCC(NC(=O)C(Cc1c[nH]c2ccccc12)NC(=O)OCC1c2ccccc2-c2ccccc21)C(=O)O", "note": "(centres undefined) (Fmoc-Trp-Lys(Boc)-OH; configuration not given here)", "growth inhibition": -1}
    ]}
  ]
}
